We go through eleven molecules from PubChem BioAssay.

Calls of active or inactive are those of the source. Unless noted, no rule for the calls is given here.

Test [1] is described as follows: resazurin metabolic signal in HepG2 cells – cell-based, resazurin fluorescence, 24 h, PK04 Diversity Set, profiling panel (AID 1172). Also: test concentration not given here. Particulars: HepG2 viability, higher = more signal. In general terms: The colour change of resazurin is a common sign of viable cells or microbes.
Test [2] is described as follows: budding yeast growth changes without added modifier – OD600, strain BY4716, 24 h, basal condition, primary screen (AID 1173). To be noted: S. cerevisiae BY4716 growth, OD600, 24 h; higher = more signal, called active from +8 up or from −8 down.
Test [3] in a line: viability profiling in MM1S myeloma cells – cell-based, resazurin fluorescence, basal, 24 h, PK04 Diversity Set, profiling panel (AID 1174). Also: test concentration not given here. To be noted: higher = more signal, called active from +8 up or from −8 down.
Test [4] has as its target Dihydroorotate dehydrogenase (quinone), mitochondrial (Plasmodium falciparum (isolate 3D7)) (UniProt Q08210). Put plainly: inhibition of P. falciparum DHODH – biochemical, C-terminal His tag, absorbance 600 nm, primary screen (AID 1175).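 Also: recombinant parasite enzyme with a five histidine tag at its C terminus; test concentration not given here.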 To be noted: PfDHODH enzyme, DCIP absorbance 600 nm; higher = more signal, called active from +8 up or from −8 down.
Test [5] can be described thus: inhibition of PAO1 biofilm formation – strain PAO1, LB-PBS medium, absorbance 600 nm, primary screen (AID 1176). Also: test concentration not given here. Particulars: P. aeruginosa PAO1 growth/biofilm, A600, 12 h; higher = more signal.
A short description of test [6]: growth modulation of vineyard yeast isolate – strain RM11-1a, OD600, basal, 24 h, primary screen (AID 1177).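 Also: cultures grown under basal conditions with no added stressor; test concentration not given here.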 To be noted: S. cerevisiae RM11-1a growth, OD600, 24 h; higher = more signal, called active from +8 up or from −8 down.
A short description of test [7]: growth of efflux-deficient E. coli DRC39 – strain DRC39, OD650, 24 h, E. coli filamentation inducers, primary screen (AID 1178).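 Also: growth measured as culture turbidity by optical density at 650 nm; test concentration not given here.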 Particulars: E. coli DRC39 acrAB, higher = more signal, called active from +8 up or from −8 down.
Test [8] can be described thus: growth of efflux-deficient E. coli DRC39 – strain DRC39, OD650, 48 h, E. coli filamentation inducers, primary screen (AID 1179).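 Also: screen aims at cell division blockers that make cells filament.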 Particulars: E. coli DRC39 delta-acrAB growth, higher = more signal, called active from +8 up or from −8 down.
Test [9] can be described thus: viability profiling in RPMI8226 myeloma cells – cell-based, resazurin fluorescence, basal, 24 h, PK04 Diversity Set, profiling panel (AID 1180).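 Also: RPMI8826 multiple myeloma cell line at 5000 cells per well; test concentration not given here.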 Particulars: higher = more signal.
Test [10] deals with E3 ubiquitin-protein ligase XIAP (Homo sapiens) (UniProt P98170). Put plainly: small molecules binding XIAP protein – biophysical, small-molecule microarray, fluorescence 635 nm, primary screen (AID 1181).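 Also: score merges 667 nm emission and signal to noise over triplicate slides.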 Particulars: higher = more signal.
Chain of E3 ubiquitin-protein ligase XIAP (Homo sapiens) (P98170 whole entry, looked up): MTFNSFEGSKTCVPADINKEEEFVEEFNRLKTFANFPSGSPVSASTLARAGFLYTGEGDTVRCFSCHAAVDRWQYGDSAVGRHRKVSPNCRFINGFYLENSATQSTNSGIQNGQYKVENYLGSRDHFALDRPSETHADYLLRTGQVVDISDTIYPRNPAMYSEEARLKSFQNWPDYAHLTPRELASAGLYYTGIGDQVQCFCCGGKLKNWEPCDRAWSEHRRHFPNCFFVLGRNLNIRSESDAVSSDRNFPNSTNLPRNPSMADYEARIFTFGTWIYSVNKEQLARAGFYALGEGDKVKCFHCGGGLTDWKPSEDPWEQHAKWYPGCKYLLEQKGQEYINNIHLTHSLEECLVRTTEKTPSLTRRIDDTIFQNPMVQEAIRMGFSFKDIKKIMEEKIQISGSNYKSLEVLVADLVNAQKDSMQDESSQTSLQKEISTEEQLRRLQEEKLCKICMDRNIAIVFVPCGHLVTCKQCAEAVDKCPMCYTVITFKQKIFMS

Chain of Dihydroorotate dehydrogenase (quinone), mitochondrial (Plasmodium falciparum (isolate 3D7)) (Q08210 whole entry, looked up): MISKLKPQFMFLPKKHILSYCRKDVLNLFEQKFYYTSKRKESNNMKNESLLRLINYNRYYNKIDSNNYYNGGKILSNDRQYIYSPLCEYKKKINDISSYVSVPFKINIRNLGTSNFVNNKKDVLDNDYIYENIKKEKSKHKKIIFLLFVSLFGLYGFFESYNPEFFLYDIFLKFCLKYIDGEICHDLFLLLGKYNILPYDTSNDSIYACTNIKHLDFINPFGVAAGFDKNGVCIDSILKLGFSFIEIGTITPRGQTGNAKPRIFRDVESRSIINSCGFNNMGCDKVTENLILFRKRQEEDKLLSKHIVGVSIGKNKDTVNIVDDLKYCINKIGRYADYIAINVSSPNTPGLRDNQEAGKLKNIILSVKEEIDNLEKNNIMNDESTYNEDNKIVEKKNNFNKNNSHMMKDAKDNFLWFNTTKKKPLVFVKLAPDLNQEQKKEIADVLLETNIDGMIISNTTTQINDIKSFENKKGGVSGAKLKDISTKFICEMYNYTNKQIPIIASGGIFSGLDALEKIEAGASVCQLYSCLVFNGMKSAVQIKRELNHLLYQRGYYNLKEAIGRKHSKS

Take `O=C1O[C@@H](c2ccccc2)[C@@H](c2ccccc2)N2[C@@H](c3ccc(O)cc3)[C@]3(C(=O)Nc4ccccc43)[C@@H](C(=O)N3CCCCCCC3)[C@H]12`: the z-score in test [1] was 0.305; in test [2], 0.189 (inactive); in [3], -1.05 (inactive); in test [5], 1.34 (inactive); in test [6] it was 1.19 (inactive); in test [7], 0.36 (inactive). In addition, the z-score was -1.16 (inactive) in test [8] and -1.01 in [9]. Also, the composite z-score in test [4] was 0.0791 (inactive); in test [10], 0.613.
Consider `O=C1C2C=CC(C(O)c3ccc(Br)cc3)N(n3cnnc3)C2C(=O)N1Cc1ccccc1` (stereo not given), for which the z-score in [1] is -0.009; in [2], -17.1 (active); in [3], -0.381 (inactive); in [5], -0.184 (inactive); in test [6] it was -23 (active); in [7] it was -0.999 (inactive). The z-score in [8] was -1.96 (inactive); in [9], -0.396. Besides, the results for the composite z-score in test [4] and in [10] were -1.37 (inactive) and 1.33, respectively.
In the case of `O=C(NCC(O)CO)[C@]1(CCS(=O)(=O)c2ccccc2)N=C(c2ccc(OCCCO)cc2)O[C@@H]1c1ccccc1` (stereo not given in full), the z-score in [1] is -0.015; in test [2] it was 0.53 (inactive); in test [3], -0.57 (inactive); in test [5], 0.193 (inactive); in test [6], -0.702 (inactive); in test [7], -0.0686 (inactive). Besides, the z-score was -0.276 (inactive) in test [8] and 0.0882 in test [9]. For the same molecule, the composite z-score in test [4] was -0.162 (inactive); in test [10], -0.0203.
`O=C1OCCC=C[C@H]2OC34C=CCN(CCN5CCOCC5)C(=O)[C@H]3N(CCO)C(=O)[C@@H]4C12` (stereo not given in full): the z-score in test [1] is -0.0535; in test [2], -0.663 (inactive); in test [3] it was -1.45 (inactive); in test [5], 0.0962 (inactive); in test [6], -0.249 (inactive); in test [7] it was -1.14 (inactive). In addition, the results for the z-score in test [8] and in [9] were -0.99 (inactive) and -0.6, respectively. Further, the results for the composite z-score in test [4] and in [10] were -1.85 (inactive) and 0.0264, respectively.
`O=C1OCCC=C[C@H]2OC34C=CCN(c5ccc6ccccc6c5)C(=O)[C@H]3N(CCCCCCO)C(=O)[C@@H]4C12` (stereo not given in full): the z-score was 0.523 in [1]; -0.546 (inactive) in [2]; -0.0449 (inactive) in test [3]; -0.497 (inactive) in test [5]; 0.522 (inactive) in [6]; 0.982 (inactive) in test [7]. Moreover, the z-score in test [8] was 1.29 (inactive); in test [9], 0.868. Besides, the composite z-score was 0.401 (inactive) in [4] and -0.0953 in test [10].
Regarding `O=C1O[C@@H](c2ccccc2)[C@@H](c2ccccc2)N2[C@@H](c3ccc(O)cc3)[C@]3(C(=O)Nc4ccccc43)[C@@H](C(=O)NC[C@H](O)c3ccccc3)[C@H]12`, the z-score in test [1] was 1.42; in test [2] it was -0.882 (inactive); in test [3], 0.616 (inactive); in test [5] it was -0.489 (inactive); in test [6], 0.0813 (inactive); in test [7], 0.389 (inactive). For the same molecule, the z-score in test [8] is -0.163 (inactive); in [9] it was -0.273. Moreover, the composite z-score in test [4] was 0.609 (inactive); in test [10], 0.272.
`COCCCNC(=O)[C@@]1(Cc2ccccc2I)c2ccccc2C(=O)N(Cc2ccccc2)[C@H]1c1ccc(CO)cc1`: the z-score was 0.348 in test [1]; 0.346 (inactive) in [2]; 1.01 (inactive) in [3]; -0.205 (inactive) in [5]; 2.28 (inactive) in test [6]; 0.322 (inactive) in [7]. For the same molecule, the figures for the z-score in [8] and in test [9] were -0.15 (inactive) and 1.5, respectively. Also, the results for the composite z-score in test [4] and in [10] were 1.17 (inactive) and -0.193, respectively.
As to `[N-]=[N+]=Nc1ccccc1C[C@]1(C(=O)N2CCCCC2)N=C(c2ccc(OCCCO)cc2)O[C@H]1c1ccccc1N=[N+]=[N-]`, the z-score in [1] was -0.776; in test [2], -0.254 (inactive); in test [3] it was -3.52 (inactive); in test [5], 1.07 (inactive); in test [6] it was 0.975 (inactive); in [7] it was -0.125 (inactive). Also, the z-score in [8] is -0.319 (inactive); in test [9], -4.29. In addition, the results for the composite z-score in test [4] and in test [10] were 0.584 (inactive) and 0.0727, respectively.
Regarding `NC(=O)NCC#Cc1ccc2c(c1)[C@]1(C(=O)N2)[C@H](c2ccc(O)cc2)N2[C@H](c3ccccc3)[C@H](c3ccccc3)OC(=O)[C@H]2[C@@H]1C(=O)N1CCN(c2ncccn2)CC1`, the z-score is -0.271 in test [1]; 0.244 (inactive) in test [2]; 0.965 (inactive) in test [3]; 1.18 (inactive) in [5]; 0.517 (inactive) in test [6]; 0.247 (inactive) in test [7]. Also, the z-score was 0.0093 (inactive) in test [8] and 1.24 in test [9]. The composite z-score is -0.154 (inactive) in test [4] and -0.0004 in test [10].
In the case of `O=C1C2C=CC(C(O)c3ccc(-c4ccccc4)s3)N(Nc3ccccc3F)C2C(=O)N1c1ccccc1` (stereo not given), the z-score in test [1] is -1.5; in test [2], 0.025 (inactive); in test [3], -1.38 (inactive); in test [5], 0.366 (inactive); in [6], 1.19 (inactive); in test [7], -0.516 (inactive). The z-score in test [8] was -0.795 (inactive); in [9], -1.6. In addition, the composite z-score in test [4] is 0.853 (inactive); in test [10], 0.0101.
Take `Cc1ccc(N2C(=O)c3ccccc3[C@@H](C(=O)NCC(C)C)[C@@H]2c2ccc(CO)cc2)nc1`: the z-score in test [1] was -0.324; in test [2] it was 0.0089 (inactive); in [3], 0.439 (inactive); in test [5], 0.348 (inactive); in test [6], -0.746 (inactive); in test [7], 0.483 (inactive). The z-score in [8] was 0.603 (inactive); in test [9], 0.68. The composite z-score was 0.351 (inactive) in test [4] and -0.148 in test [10].
